Assay [1] in a line: Viability qHTS for spleen associated tyrosine kinase inhibitor (SYKi) drug resistant MV4-11 cells (AID 1963824). Also: nearly all actives have a fitted effect of over 35% in size. To be noted: SYKi-resistant MV4-11 viability, CellTiter-Glo, 72 h; series mostly up to 45 µM. The gist of the method:
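SYK inhibitor-resistant MV4-11 AML cells, 500 per well, added to predispensed compounds and incubated 72 hr at 37 C, 5% CO2. Viability measured by CellTiter-Glo luminescence after 10 min at room temperature.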

Assay [2] is described as follows: Quantitative highthroughput screen to assess conditional lethalithy of NOMO1 cells grown in RPMI1640 with untreated serum (RPMI+s) (AID 1963876). Also: nearly all actives have a fitted effect of over 35% in size.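 As to Viability: 100% = DMSO wells and 0% = empty wells without cells.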 To be noted: NOMO1 AML cells in RPMI+serum, CellTiter-Glo viability, 48 h; series mostly up to 45.8 µM. In a few lines: (§1)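 Each medium arm—HPLM with 10% dialyzed FBS, or RPMI1640 with 5 mM glucose and 10% untreated or dialyzed FBS—was screened against an 11-point, 3-fold compound titration for 48 h at 37 °C, with CellTiter-Glo luminescence as endpoint.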

A short description of assay [3]: Quantitative highthroughput screen to assess conditional lethalithy of NOMO1 cells grown in RPMI1640 with dialyzed fetal bovine serum (RPMI+ds) (AID 1963877). Also: nearly all actives have a fitted effect of over 30% in size.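 As to Viability: 100% = DMSO control wells and 0% = empty wells.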 To be noted: NOMO1 in RPMI+dialyzed FBS viability, ATP luminescence, 48 h; series mostly up to 45.8 µM. The gist of the method:
as §1

A short description of assay [4]: Quantitative highthroughput screen to assess conditional lethalithy of NOMO1 cells grown in Human Plasma-Like Medium with dialyzed fetal bovine serum (HPLM+ds) (AID 1963878). Also: nearly all actives have a fitted effect of over 35% in size.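 As to Viability: 100% = DMSO wells and 0% = empty wells on each plate.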 Particulars: NOMO1 AML cells in HPLM+ds, CellTiter-Glo viability, 48 h; series mostly up to 45.8 µM. In a few lines:
as §1

Assay [5] in a line: Quantitative highthroughput screen to assess conditional lethalithy of P12 Ichikawa cells grown in Human Plasma-Like Medium with dialyzed fetal bovine serum (HPLM+ds) (AID 1963879). Also: nearly all actives have a fitted effect of over 35% in size. To be noted: ATP luminescence, 48 h; Potency: viability; series mostly up to 45.8 µM. In a few lines:
as §1

Assay [6] is described as follows: Quantitative highthroughput screen to assess conditional lethalithy of P12 Ichikawa cells grown in RPMI1640 with dialyzed fetal bovine serum (RPMI+ds) (AID 1963880). Also: nearly all actives have a fitted effect of over 35% in size.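 As to Viability: 100% = DMSO wells and 0% = empty wells on each plate.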 Particulars: ATP luminescence, 48 h; Potency: P12-Ichikawa viability; series mostly up to 45.8 µM. The gist of the method: as §1
Assay [7] in a line: Quantitative highthroughput screen to assess conditional lethalithy of P12 Ichikawa cells grown in RPMI1640 with untreated serum (RPMI+s) (AID 1963881). Also: nearly all actives have a fitted effect of over 35% in size.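 As to Viability: 100% = DMSO wells and 0% = empty wells without cells.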 To be noted: ATP luminescence, 48 h; Potency: viability; series mostly up to 45.8 µM. In a few lines:
as §1

Assay [8] can be described thus: Quantitative highthroughput screen to assess conditional lethalithy of SEM cells grown in Human Plasma-Like Medium with dialyzed fetal bovine serum (HPLM+ds) (AID 1963882). Also: nearly all actives have a fitted effect of over 35% in size. Particulars: SEM B-ALL cells in HPLM+ds, CellTiter-Glo viability, 48 h; series mostly up to 45.8 µM. The gist of the method:
as §1

Assay [9] in a line: Quantitative highthroughput screen to assess conditional lethalithy of SEM cells grown in RPMI1640 with unreated serum (RPMI+s) (AID 1963883). Also: nearly all actives have a fitted effect of over 35% in size.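 As to Viability: 100% = DMSO wells and 0% = empty wells without cells.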 To be noted: SEM B-ALL cells, CellTiter-Glo viability, 48 h; series mostly up to 45.8 µM. The gist of the method: as §1
A short description of assay [10]: Quantitative highthroughput screen to assess conditional lethalithy of SEM cells grown in RPMI1640 with dialyzed fetal bovine serum (RPMI+ds) (AID 1963884). Also: nearly all actives have a fitted effect of over 35% in size.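 As to Viability: 100% = DMSO control wells and 0% = empty wells without cells.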 To be noted: SEM B-ALL cells, RPMI+dialyzed FBS, CellTiter-Glo viability, 48 h; series mostly up to 45.8 µM. In a few lines:
as §1

A short description of assay [11]: Cellular viability qHTS for adrenocortical cancer (ACC) cell line SW-13 (AID 1963989). Also: nearly all actives have a fitted effect of over 65% in size.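 As to activity (max response): cells grown in serum-free medium with ITS supplement; % is scaled to controls: 0 for no effect and ±100 for the full control effect.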 Particulars: SW-13 ACC cells viability, CellTiter-Glo, 48 h; activity (max response): stronger effect = lower value. The gist of the method: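 Here, serum-free SW-13 cultures were dosed up to 46 uM. Following 48 h, ATP-dependent luminescence (CellTiter-Glo) reported viable cells, and logistic modeling produced IC50 values.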

A short description of assay [12]: Cellular viability qHTS for adrenocortical cancer (ACC) cell line NCI-H295R (AID 1963990). Also: nearly all actives have a fitted effect of over 60% in size. Particulars: CellTiter-Glo ATP luminescence, 48 h; series mostly up to 46.1 µM. In a few lines:
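Viability of NCI-H295R after 48 h of treatment (final up to 46 uM) measured through cellular ATP luminescence.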

Values joined by “and” are separate entries in the source; they are usually repeats but may differ in a detail not shown here. Equal values may be shown once. Results filed as inconclusive are left out. Some structures have more than one record in an assay (separate samples or runs), and their calls can disagree. Active and inactive are the calls of the source. Calls follow the shape of the dose curve; as a rule, active = well fitted curve in the direction sought with a large enough effect; inconclusive = small, poorly fitted or top-dose-only effect, or another doubt; inactive = no such curve, though single readings can be large; an effect the other way counts as inactive or inconclusive.
Potency is read from the fitted curve at half-maximal effect.

Regarding `Cc1cc(Nc2ncc3c(n2)N(C)C(=O)N(c2cc(NC(=O)c4cccc(C(F)(F)F)c4)ccc2C)C3)n(C)n1`, the Potency in assay [1] is 0.0295 µM (active); in assay [2] it was 1660 nM (active); in assay [3] it was 1180 nM (active); in assay [4] it was 1180 nM (active); in assay [5] it was 16600 nM (active); in [6] it was 11800 nM (active). Moreover, the Potency in assay [7] is 5900 nM (active); in assay [8] it was 469 nM (active); in assay [9] it was 372 nM (active); in assay [10], 372 nM (active); in [11], 0.355 µM (active); in assay [12], 1.26 µM (active).
On to `CC(C)(Sc1ccc(CCN(CCCCC2CCCCC2)C(=O)NC2CCCCC2)cc1)C(=O)O`, for which, in assay [1], the Potency was 18.6 µM (active). The Potency result in [2], in assay [3], in [4], in assay [5], in assay [7] and in [8] was “inactive” each time. Also, the Potency entry in assay [10] and in assay [12] was “inactive” each time. For the same molecule, in assay [11], the activity (max response) was 4.08% (inactive).
Turning to `O=C(O)CCc1ccc(NCc2cccc(Oc3ccccc3)c2)cc1`, the Potency in assay [1] was 16.4 µM (active). The Potency result in assay [2], in assay [3], in [4], in [5], in assay [6] and in assay [7] was “inactive” throughout. The Potency entry in assay [9] and in assay [12] was “inactive” each time. Besides, in assay [11], the activity (max response) was -8.89% (inactive).
Turning to `COc1ccc(-c2cc(=O)c3c(O)cc(O)cc3o2)cc1O`, the Potency in [1] is 10.5 µM (active). Further, the Potency entry in assay [2], in assay [3], in [4], in [5], in assay [6] and in [7] was “inactive” each time. Moreover, the Potency result in [12] was “inactive”. In assay [11], the activity (max response) was -29.6% (inactive).
With `Nc1ccn([C@@H]2C(F)=C(CO)[C@@H](O)[C@H]2O)c(=O)n1`, the Potency in assay [1] is 1.03 µM (active); in assay [2], 5240 nM (active); in [3] it was 2950 nM (active); in [4], 2630 nM (active); in [5], 1660 nM (active); in assay [10], 1480 nM (active).
For the molecule `Nc1nc(OCc2ccccc2)c2[nH]cnc2n1`, the Potency in assay [1] was 20.9 µM (active). In addition, the Potency result in assay [2], in [3], in assay [4], in [5], in [6] and in assay [8] was “inactive” in each case. Moreover, the Potency result in assay [9], in [10] and in [12] was “inactive” in each case. Also, the activity (max response) in assay [11] is -9.18% (inactive).
On to `CNc1nc(Nc2ccc(C(=O)N3CCOCC3)cc2OC)ncc1Cl`, for which the Potency in assay [1] was 5.8 µM (active). Further, the Potency entry in assay [2], in assay [3], in assay [4], in assay [5], in [6] and in assay [7] was “inactive” in each case. Moreover, the Potency entry in assay [12] was “inactive”. The activity (max response) in assay [11] is -6.87% (inactive).
As to `COc1cccc2nc(-c3cccs3)nc(NN3C(=O)C=C(C)C3=O)c12`, the Potency in assay [1] is 0.148 µM (active); in assay [2], 1480 nM (active); in [3], 1320 nM (active); in [4], 469 nM (active); in assay [7] it was 2640 nM (active); in [8], 418 nM (active). Further, the Potency was 935 nM (active) in assay [9], 1320 nM (active) in assay [10], 11.2 µM (active) in [11] and 2.82 µM (active) in [12].
In the case of `N#CC1(c2cccc(C(=O)Nc3cc(Oc4ccc5nc(NC(=O)C6CC6)sc5n4)ccc3F)c2Cl)CC1`, the Potency in [1] is 0.58 µM (active); in [2], 3720 nM (active); in assay [3], 2090 nM (active); in [4] it was 1320 nM (active); in assay [5] it was 5900 nM (active); in assay [7], 5260 nM (active). For the same molecule, in [9], the Potency is 3720 nM (active).
In the case of `Clc1ccc(C(c2ccc(Cl)cc2)n2cc[n+](CC(OCc3ccc(Cl)cc3Cl)c3ccc(Cl)cc3Cl)c2)cc1` (stereo not given), the Potency in [1] is 1.86 µM (active); in [2], 20900 nM (active); in assay [3], 26400 nM (active); in [4], 26400 nM (active); in assay [8] it was 16600 nM (active); in assay [9], 13200 nM (active). The results for the Potency in assay [11] and in assay [12] were 5.01 µM (active) and 8.91 µM (active), respectively.
As for `O=C(NOC[C@H](O)CO)c1ccc(F)c(F)c1Nc1ccc(I)cc1F`, the Potency was 0.164 µM (active) in [1]; 187 nM (active) in [2]; 33.2 nM (active) in assay [3]; 148 nM (active) in assay [4]; 20900 nM (active) in assay [5]; 7430 nM (active) in assay [8]. Also, the Potency in assay [9] and in [10] was 11800 nM (active) throughout.
As to `N#CC(c1ccc(Cl)cc1)c1c(Cl)cc(-n2ncc(=O)[nH]c2=O)cc1Cl` (stereo not given), the Potency in assay [1] was 26.3 µM (active). The Potency result in assay [2], in [3], in assay [4], in assay [7], in [8] and in [9] was “inactive” each time. For the same molecule, the Potency result in assay [10] is “inactive”.
As to `COc1ccc(-c2nc3ccc(C4=NNC(=O)CC4C)cc3[nH]2)cc1` (stereo not given), the Potency in assay [1] is 11.8 µM (active); in assay [11], 18.4 µM (active) and 20 µM (active); in assay [12] it was 6.51 µM (active) and 14.1 µM (active). In addition, the Potency result in assay [2], in assay [3], in [4], in assay [5], in assay [7] and in assay [9] was “inactive” throughout. Also, the Potency entry in assay [10] is “inactive”.
With `NC(=O)c1ccc(N(C(N)=O)c2c(F)cccc2F)nc1-c1ccc(F)cc1F`, in assay [1], the Potency is 10.3 µM (active) and inactive. The Potency result in assay [2], in assay [3], in [4], in assay [5], in assay [6] and in [7] was “inactive” in each case. The Potency result in assay [9] and in [12] was “inactive” in each case. The activity (max response) in assay [11] was -4.37% (inactive).
Turning to `Cc1ccc(-c2ncn(-c3ccc(Nc4nccc(-c5cccc(N6CCOCC6)c5)n4)cc3)n2)cn1`, the Potency in assay [1] was 2.35 µM (active); in assay [2], 372 nM (active); in [3] it was 372 nM (active); in assay [4] it was 296 nM (active); in assay [5], 296 nM (active); in [6], 372 nM (active). Further, the Potency is 235 nM (active) in [8] and 118 nM (active) in assay [9]. Also, in assay [11], the activity (max response) was 11.5% (inactive).
Consider `NC(CO)C(=O)NNCc1ccc(O)c(O)c1O` (stereo not given), for which the Potency in assay [1] was 23.5 µM (active). Also, the Potency result in [2], in assay [3], in [4] and in [8] was “inactive” each time.
Take `C[C@H](c1ccc(F)cc1CCCC(=O)O)N(c1cc(F)ccc1F)S(=O)(=O)c1ccc(Cl)cc1`: the Potency in assay [1] is 18.6 µM (active). For the same molecule, the Potency result in [2], in assay [3], in assay [4], in assay [5], in assay [6] and in assay [12] was “inactive” in each case. The activity (max response) in assay [11] is -23.1% (inactive).
As for `Cc1ccccc1C(C(=O)NC1CCCCC1)N(C(=O)CNc1ccc(C#N)cc1)c1cccc(F)c1` (stereo not given), the Potency result in [1], in assay [2], in [3], in [4], in assay [5] and in assay [8] was “inactive” throughout. The Potency result in assay [9], in [10] and in assay [12] was “inactive” throughout. Also, in assay [11], the activity (max response) was -0.757% (inactive).

For the origin of these results see PubChem BioAssay (NCATS).
